Experimental data published in PubChem BioAssay AID1850 (Southern Research Specialized Biocontainment Screening …, 2009).
Screen size: about 310,000 compounds; about 1,000 (0.32%) were called active. Not all results are given here. Measured potencies and affinities stand elsewhere. Unmarked numbers belong to inactive results. The rule behind the calls is not given here.

Test: PhoP regulon inhibitors, Salmonella typhi PhoP promoter GFP reporter, confirmatory (AID 1850);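 note: 0% = induced wells with vehicle and 100% = uninduced wells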
Conditions: fluorescence, 4 h, at 50 µM, active compounds read high

Compound | inhibition
O=C(OCc1ccc(COC(=O)c2cccnc2Cl)cc1)c1cccnc1Cl | -8.94%
CCOc1ccc(OCC(=O)N2CCOCC2)cc1 | -0.13%
CCn1ccc(=O)c2cc3c(cc21)OCO3 | -2.2%
CCn1nc(C(=O)N2CCN(Cc3ccc4c(c3)OCO4)CC2)c2ccccc2c1=O | -11.3%
CCOC(=O)c1cn(CC)c2cc3c(cc2c1=O)OCO3 | 2.61%
CCn1cc(C(=O)NCCC(=O)OC)c(=O)c2cc3c(cc21)OCO3 | 2.1%
O=C(Nc1ccccc1C(F)(F)F)N1CCN(c2ccccn2)CC1 | 5.82%
O=C(C1CC(c2ccccc2O)=NO1)N1CCc2ccccc2C1 (stereo unspecified) | -3.18%
O=C(C[n+]1cccc(CNC(=O)c2ccc(OC(F)F)cc2)c1)Nc1ccc(F)cc1 | -3.3%
O=C(C[n+]1cccc(CNC(=O)c2ccc(OC(F)F)cc2)c1)Nc1cccc(C(F)(F)F)c1 | 1.69%
O=C(COC(=O)C1=COCCO1)Nc1ccc(F)cc1 | 2.51%
Cc1ccc(SCC(=O)Nc2ccc3c(c2)C(=O)NC3=O)cc1 | 5.23%
Oc1ccccc1CNCC12CC3CC(CC(C3)C1)C2 | 6.43%
Oc1ccc(C23CC4CC(CC(C4)C2)C3)cc1O | 0.69%
C=CCNC(=O)c1cccc(OC2CCN(CC(C)(C)C)CC2)c1 | -1.47%
O=C(Nc1cccc(S(=O)(=O)N2CCCC2)c1)c1ccncc1 | -14.8%
Nc1c(Cl)ncnc1N/N=C/c1ccncc1 | 5.13%
Nc1c(Cl)ncnc1N/N=C/c1ccc2ccccc2n1 | 8.37%
O=C(C[n+]1cc(Br)cc2ccccc21)c1ccc(Br)cc1 | 5.62%
O=C(C[n+]1cc(Br)cc2ccccc21)c1ccccc1 | 22%
CCCNC(=O)CSc1nnc(-c2ccc(F)cc2)o1 | -7.43%

Compound | inhibition
CC1CN(CC(O)COc2ccc(C#N)cc2)CCN1CC(O)COc1ccc(C#N)cc1 (stereo unspecified) | 9.68%
O=C(Nc1cccc([N+](=O)[O-])c1)Nc1cccc([N+](=O)[O-])c1 | 1.71%
O=C(Cc1cccs1)Nc1cccc([N+](=O)[O-])c1 | 0.05%
CN(C)S(=O)(=O)c1cccc(-c2csc(=Nc3ccccc3)n2CCCN2CCOCC2)c1 | 4.21%
COc1ccc(C(=O)c2no[n+]([O-])c2C(=O)c2ccc(OC)cc2)cc1 | 21.3%
Cc1ccc(C(=O)c2no[n+]([O-])c2C(=O)c2ccc(C)cc2)cc1 | 19.9%
O=C(NCCN1CCOCC1)c1ccc2c(c1)N(Cc1c(F)cccc1Cl)C(=O)c1ccccc1S2 | -4.77%
CCc1nnc(NC(=O)c2cccc(S(=O)(=O)N3CCc4ccccc43)c2)s1 | -12.3%
Oc1c(Br)cccc1/C=N/c1ncn[nH]1 | -5.35%
Oc1c(Cl)cc(Cl)cc1/C=N/c1ncn[nH]1 | 3.2%
O=[N+]([O-])C(=C1Nc2ccccc2N1)/C(Cl)=C(/Cl)Br | -3.57%
O=[N+]([O-])C(=C1Nc2ccccc2N1)C(Cl)=C(Cl)Cl | -0.56%
Cc1ccc(S(=O)(=O)NCCC(=O)Nc2ccncc2)cc1C | 9.54%
COCCNC(=O)C1CC(c2ccc(F)cc2)=NO1 (stereo unspecified) | -13.4%
Cc1ccc(S(=O)(=O)N2CCCC2C(=O)NCc2ccccc2F)cc1 (stereo unspecified) | -7.81%
CCN(CC)CCCn1c2c(c(SCC(=O)Nc3ccc4c(c3)OCCO4)nc1=O)CCC2 | 11.9%
Cc1ccsc1CN(C)C(=O)CCc1nnc(COc2ccccc2)o1 | -5.48%
Cc1[nH]n(-c2ccccc2)c(=O)c1/C=N/NC(=O)COc1ccccc1[N+](=O)[O-] | -5.18%
Cc1ccc(OCC(=O)N/N=C\c2c(C)n(C)c3ccccc23)c([N+](=O)[O-])c1 | -4.6%
COCCNC(=O)c1onc(CS(=O)(=O)c2cc(C)cc(C)c2)c1C(=O)NCCOC | 5.4%
O=C(NCc1ccc2c(c1)OCO2)c1cccc([N+](=O)[O-])c1 | -1.83%

Compound | inhibition
COc1ccc(/C=C2/C(=O)N(c3nc4ccccc4s3)N=C2CSc2ccc(Cl)cc2)cc1 | 3.84%
CC(C)N1CCc2c(sc(NC(=O)c3ccc([N+](=O)[O-])o3)c2C(N)=O)C1 | -4.77%
NC(=O)c1c(NC(=O)c2ccc([N+](=O)[O-])o2)sc2c1CCCC2 | -5.17%
Cn1c(=O)cc(OCCCC(=O)NCc2cccnc2)c2ccccc21 | 0.57%
COc1ccccc1N1C(=O)c2cccnc2C1=O | -1.48%
CCc1ccc(/C=C/C(=O)c2cc(Br)ccc(=O)c2O)cc1 | -13.9%
Cc1cccc(/C=C/C(=O)c2cc(Br)ccc(=O)c2O)c1 | 4.56%
CCOC(=O)C1(CC)CC(CSc2nc3ccccc3[nH]2)OC1=O (stereo unspecified) | 5.22%
O=C(O)c1cccnc1Sc1ccccc1Cl | -7.16%
c1ccc(CN2CCN(Cc3c[nH]c4ccccc34)CC2)cc1 | 1.99%
Clc1ccccc1N1CCN(Cc2c[nH]c3ccccc23)CC1 | -13.8%
Nc1ccc(Sc2ccc([N+](=O)[O-])cc2)cc1 | -7.65%
Nc1ccccc1SC(C[N+](=O)[O-])c1ccccc1 (stereo unspecified) | 15.4%
COc1cc(/C=N/NC(=O)c2ccncc2)ccc1Oc1ccc([N+](=O)[O-])cn1 | 4.23%
OC(CN1CCCCC1)Cn1c2ccccc2c2ccccc21 (stereo unspecified) | -5.86%
COc1ccc(OCC(O)CNCc2ccco2)cc1 (stereo unspecified) | 0.683%
OC(CNCc1ccco1)Cn1c2ccccc2c2ccccc21 (stereo unspecified) | 1.11%
O=c1c2ccccc2n(CC(O)CN2CCCCC2)c2ccccc12 (stereo unspecified) | -2.95%
CC1(C)CC(OC(=O)c2ccco2)CC(C)(C)N1O | -11.8%
